From PubChem BioAssay
In the library only some 9.3% were active in any assay of this set; here they are far more common.
Sm TGR inh: inhibitors of Schistosoma mansoni thioredoxin glutathione reductase. 3% of 360,000 active. purified TGR, DTNB reduction, TNB absorbance 405 nm. Potency, µM (titrated, usually from 114 µM), hits mostly inhibitors. AID 485364; also: nearly all actives have a fitted effect of over 60% in size
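TGR 20 nM + NADPH 100 uM (dispensed conc.), cpd preinc 15 min RT; start with NADPH (500 uM addition) then DTNB (15 mM addition). Kinetic TNB absorbance, 405 nm filter. Four-parameter Hill fit across titration.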
HCV inh: inhibitors of hepatitis C virus infection. Huh7.5.1 HCVcc-Cre infection, luciferase reporter, 44 h. 3.4% of 340,000 active. Potency, µM (titrated, usually from 41.8 µM), hits mostly inhibitors
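1,000 cells/well; 4 h culture; + compound; + HCVcc-Cre (~0.5 moi); 44 h; luciferase substrate, RT 15 min; read 15 sec.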
FMDV inh: antivirals against foot and mouth disease virus | FMDV antiviral cell-based qHTS | Potency, µM (titrated, usually from 57.9 µM), hits mostly inhibitors | 1.2% of 410,000 active | AID 1159524; calls by dose curve; tested in HEK293T cells; also: read-out not given here; nearly all actives have a fitted effect of over 45% in size
HCMV antiviral: blocks human cytomegalovirus replication; HFF cells, HCMV-luciferase reporter, 72 h; active compounds read low; activity change, negative = inhibition, % at 57.5 µM; 4.5% of 410,000 active; AID 1259415; in the data active = activity change below about -60%; inconclusive = no clear call, values can overlap the other calls; inactive = above about -39%
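HFF cells seeded 16 h at 37C, treated with compounds, infected with luciferase-reporter HCMV at MOI 1 PFU/cell; luciferase read at 72 h post infection, normalized to buffer-only and Salinomycin controls.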
VACV mCherry inh: vaccinia inhibition (mCherry reporter). Vaccinia virus mCherry reporter infection, fluorescence. Potency, µM (highest dose often 36.5 µM), usual class: inhibitors. 0.63% of 310,000 active; calls by dose curve; tested in A549 cells; also: nearly all actives have a fitted effect of over 35% in size
VACV Venus inh: inhibitors of vaccinia virus (Venus reporter); Vaccinia virus Venus reporter expression, fluorescence; Potency, µM (highest dose often 36.5 µM), hits mostly inhibitors; 0.46% of 330,000 active; AID 720580; calls by dose curve; tested in A549 cells; also: nearly all actives have a fitted effect of over 30% in size
Large screens that a line does not name were inactive; ! = a repeat was not active. Unless noted, calls follow the shape of the dose curve; as a rule, active = well fitted curve in the direction sought with a large enough effect; inconclusive = small, poorly fitted or top-dose-only effect, or another doubt; inactive = no such curve, though single readings can be large; an effect the other way counts as inactive or inconclusive.

O=C1CCCc2cc3c(cc21)CC1(C3)Cc2cc3c(cc2C1)C(=O)CCC3	HCV inh 11µM, FMDV inh inconclusive, HCMV antiviral -81, VACV Venus inh inconclusive
COc1ccc(-n2c(C)nc3c(cnn3-c3ccc(C)cc3)c2=O)cc1	HCV inh inconclusive, FMDV inh inconclusive, HCMV antiviral inconclusive (no result: VACV mCherry inh, VACV Venus inh)
CCC(C)Sc1cc(-c2nc3cc(C)ccn3c2NC2CCCCC2)ccc1OC (configuration not stated)	HCV inh inconclusive, FMDV inh inconclusive, HCMV antiviral -83.9!, VACV Venus inh inconclusive (no result: Sm TGR inh)
O=C(CC1C(=O)NCCN1Cc1ccc(Cl)c(F)c1)NC1CCCCC1 (configuration not stated)	none (no result: HCV inh)
CCCCN(C(=O)c1ccc([N+](=O)[O-])s1)c1c(N)n(CCCC)c(=O)[nH]c1=O	none
COc1ccccc1-c1csc(NC(=O)c2ccc(N3C(=O)CCC3=O)cc2)n1	FMDV inh 18µM (no result: VACV mCherry inh, VACV Venus inh)
COc1cc(OC)c(N(C)C(=O)c2cc3c(s2)-c2ccccc2S(=O)(=O)C3)cc1Cl	HCV inh 22.4µM (no result: Sm TGR inh)
C=CC[C@@H](CC(=O)N[C@H](CO)Cc1ccccc1)C(=O)N[C@H](COC(=O)[C@@H](CC=C)CC(=O)OC(C)(C)C)Cc1c[nH]c2ccccc12	HCV inh inconclusive, FMDV inh inconclusive, VACV mCherry inh 22µM, VACV Venus inh 13µM (no result: Sm TGR inh)
COc1ccc(OC)c(-c2csc(N(Cc3ccco3)C(=O)c3cccs3)n2)c1	HCV inh 13µM (no result: VACV mCherry inh, VACV Venus inh)
Cc1ccc(/C=N/OC(=O)c2c(C)noc2-c2snnc2C)cc1	none
COc1ccc2nc(-c3ccco3)c(-c3ccco3)nc2c1	Sm TGR inh 3.55µM, HCV inh inconclusive
CCn1c2ccccc2c2cc(NS(=O)(=O)c3ccccc3C)ccc21	HCV inh inconclusive, VACV mCherry inh inconclusive, VACV Venus inh inconclusive
CCn1c(COc2cccc(C)c2C)nnc1SCC(=O)N1CCN(c2ccc(OC)cc2)CC1	HCV inh inconclusive, FMDV inh inconclusive, HCMV antiviral -97 (no result: VACV mCherry inh, VACV Venus inh)
C/C=C1\COC(C(=O)NCc2ccccc2)(C(F)(F)F)C=C1C=C1CCCCC1 (configuration not stated)	none (no result: Sm TGR inh)
O=C(Nc1ccccc1)C1CCN(C(=O)c2ccc([N+](=O)[O-])cc2)CC1	none (no result: Sm TGR inh)
COc1cc(C(=O)Oc2c(CN3CCOCC3)cc(Cl)c3cccnc23)cc(OC)c1OC	HCV inh inconclusive, FMDV inh inconclusive, VACV mCherry inh inconclusive, VACV Venus inh inconclusive (no result: HCMV antiviral)
O/N=C/c1ccc2cccc(OCc3ccccc3)c2n1	HCV inh inconclusive (no result: VACV mCherry inh, VACV Venus inh)
CN(c1ccccc1)c1ccc(/C=C(\C#N)c2nnc3n2CCCCC3)cc1[N+](=O)[O-]	HCV inh inconclusive, HCMV antiviral -78
O=c1oc2ccccc2n1CSC1=NCCS1	HCV inh inconclusive, HCMV antiviral -62, VACV Venus inh inconclusive (no result: VACV mCherry inh)
COc1cccc(N2C(=O)CC(N3CCC(C(N)=O)(N4CCCCC4)CC3)C2=O)c1 (configuration not stated)	Sm TGR inh 18µM (no result: VACV mCherry inh, VACV Venus inh)
O=C(NC(=S)Nc1ccccc1Br)c1ccco1	Sm TGR inh 35µM
O=S(=O)(c1cccc(-c2csc(-c3cccnc3)n2)c1)N1CCCCC1	HCV inh inconclusive, HCMV antiviral -69 (no result: VACV mCherry inh, VACV Venus inh)
CCCCN(C(=O)CSc1nncn1-c1ccccc1)c1c(N)n(Cc2ccccc2)c(=O)[nH]c1=O	HCMV antiviral -61.7 (no result: VACV mCherry inh, VACV Venus inh)
COc1ccccc1NC(=O)CCC(=O)OCc1ccc([N+](=O)[O-])cc1	HCMV antiviral inconclusive
COc1ccc(OC)c(C(=O)CC2OC(=O)c3ccccc32)c1 (configuration not stated)	Sm TGR inh inconclusive, FMDV inh 14µM, HCMV antiviral -90 (no result: VACV mCherry inh, VACV Venus inh)
C[C@H](NC(=O)C1CC(=O)N(c2ccc3c(c2)OCO3)C1)C(=O)NC1CCCCC1 (some centres not stated)	none (no result: VACV mCherry inh, VACV Venus inh)
Cc1nn(-c2ccccc2)c(C)c1NC(=O)COc1ccccc1C#N	none (no result: Sm TGR inh, HCV inh)
